This is one part of the list.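 How the source made its calls: active means superoxide signal below 65% of the plate average of sample wells; inactive means the rest.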
Assay: superoxide lowering in aged yeast cells, confirmation, cherry picked compounds (AID 434994);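 further: cells aged with compound for 7 days at 30 degrees C before staining; 100% equals mean DHE fluorescence of all compound wells on the plate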
Conditions: S. cerevisiae aging, superoxide DHE fluorescence; at 10 µM; hits give low values

Superoxide response (% of plate), inactive:
Cc1ccc(-c2nc(CSCC(=O)NC3CCN(Cc4ccccc4)CC3)c(C)o2)cc1 101%, Cc1ccccc1NC(=O)NCC1CCN(Cc2cccc(Cl)c2)CC1 94.6%, O=C(Nc1ccccc1N1CCCC1)c1ccc2ccccc2c1 95.3%, Cc1cc2oc(C(=O)Nc3c(C)n(C)n(-c4ccccc4)c3=O)c(C)c2cc1Cl 93.5%, CC(=O)c1ccc2c(c1)c1ccccc1n2CC(C)C 107%, COc1cccc(NC(=O)NCCN2CCCCC2)c1 101%, CCN(CC)C(=O)CSc1nnc(-c2cccc(OC)c2)o1 113%, COc1cc(-c2nnn(CC(=O)NCc3ccccc3)n2)cc(OC)c1OC 100%, Cc1cc(=O)n2[nH]c(-c3cccc(Cl)c3)cc2n1 98.1%, CCN(CC)c1ccc(NC(=O)CN2CCN(c3ccccn3)CC2)cc1 101%, O=[N+]([O-])c1ccc2c(c1)Nc1nc3ccccc3nc1N2 82.5%, CCn1c2ccccc2c2cc(CC(N)=O)ccc21 111%, O=C(CSCc1ccccc1)Nc1ccccc1 107%, CC1CCCN(S(=O)(=O)c2ccc(C(=O)Nc3nnc(-c4ccncc4)o3)cc2)C1 (configuration not stated) 111%, CC(C)NC(=O)/C(C#N)=C\c1ccc(N(C)C)c(Br)c1 88.1%, O=C(Nc1cccc(Cl)c1Cl)c1ccccc1NC(=O)C1CC=CCC1C(=O)O (configuration not stated) 101%, COc1ccc(CCNC(=O)c2ccccc2-c2ccccc2C(=O)O)cc1OC 108%, CCn1c2ccccc2c2cc(NC(=O)CNC)ccc21 107%, O=C(CSc1ccc(-c2ccc(-n3cccn3)cc2)nn1)Nc1ccc([N+](=O)[O-])cc1 95.7%, CN1CCN(c2cc3c(cc2F)c(=O)c(C(=O)O)cn3CCF)CC1 116%, O=C(Nc1ccc(Br)cn1)c1ccc([N+](=O)[O-])cc1Cl 96.2%, COc1ccc(C)cc1S(=O)(=O)Nc1cccc(Cl)c1Cl 96.3%
